The values below come from PMC7862700, “An all-to-all approach to the identification of sequence-specific readers for epigenetic DNA modifications on cytosine”.

Common to all, as to test: DAPPL (digital affinity profiling via proximity ligation, sequencing); 10 mM Tris-HCl pH 7.5, 50 mM NaCl, 1 mM DTT, 4% glycerol, room temperature, 30 min; GST-TFs on glutathione beads, 16-mer random dsDNA library, 0.1% formaldehyde crosslink after washing; high values mean tight binding
One test concerns the target T1, FLI1 (Homo sapiens, UniProt Q01543 1-452).
T1 sequence: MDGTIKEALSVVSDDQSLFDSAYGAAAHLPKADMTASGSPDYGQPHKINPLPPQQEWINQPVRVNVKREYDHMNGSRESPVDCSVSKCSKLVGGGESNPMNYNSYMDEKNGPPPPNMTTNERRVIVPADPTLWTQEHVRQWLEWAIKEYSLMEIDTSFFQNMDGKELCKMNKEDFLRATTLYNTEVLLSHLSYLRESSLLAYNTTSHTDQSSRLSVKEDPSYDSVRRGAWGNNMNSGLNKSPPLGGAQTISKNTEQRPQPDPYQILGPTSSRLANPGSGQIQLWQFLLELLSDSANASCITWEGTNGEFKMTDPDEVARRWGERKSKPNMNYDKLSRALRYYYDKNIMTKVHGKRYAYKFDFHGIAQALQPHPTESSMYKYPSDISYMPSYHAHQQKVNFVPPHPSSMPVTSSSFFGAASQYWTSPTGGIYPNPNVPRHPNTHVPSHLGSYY
To be noted: protein: recombinant; tags: N-terminal GST; dsDNA, one strand shown. In short, it runs like this: (§1)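 Pools were built from human transcription factors expressed in yeast as GST fusions, captured on glutathione beads and DNA-barcoded, along with a tag-only sample. Incubation with 200 nmole of a 16-mer random double-stranded DNA library lasted 30 min at room temperature in Tris/NaCl/DTT/glycerol buffer, and was followed by washing, 0.1% formaldehyde crosslinking, proximity ligation, PCR amplification and Illumina NextSeq500 sequencing. Binding signal is the quotient of each hexamer's read frequency for a factor and its frequency for the tag-only sample.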

The target of a further test is T2, ELK1 (Homo sapiens, UniProt P19419 1-428).
T2 sequence: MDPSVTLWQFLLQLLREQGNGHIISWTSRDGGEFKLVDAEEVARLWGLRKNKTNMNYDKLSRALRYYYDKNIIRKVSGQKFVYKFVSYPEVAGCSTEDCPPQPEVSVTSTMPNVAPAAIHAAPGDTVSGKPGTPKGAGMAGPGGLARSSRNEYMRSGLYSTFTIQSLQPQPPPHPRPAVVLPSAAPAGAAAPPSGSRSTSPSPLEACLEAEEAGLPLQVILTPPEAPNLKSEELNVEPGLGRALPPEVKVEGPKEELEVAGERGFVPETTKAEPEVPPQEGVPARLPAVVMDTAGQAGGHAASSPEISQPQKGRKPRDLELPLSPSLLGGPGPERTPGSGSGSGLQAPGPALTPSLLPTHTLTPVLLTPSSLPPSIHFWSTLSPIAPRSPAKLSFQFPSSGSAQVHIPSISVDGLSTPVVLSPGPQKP
As to conditions: protein: recombinant; tags: N-terminal GST; dsDNA, one strand shown. In short, it runs like this:
as §1

The next test addresses T3, GABPA (Homo sapiens, UniProt Q06546 1-454).
T3 sequence: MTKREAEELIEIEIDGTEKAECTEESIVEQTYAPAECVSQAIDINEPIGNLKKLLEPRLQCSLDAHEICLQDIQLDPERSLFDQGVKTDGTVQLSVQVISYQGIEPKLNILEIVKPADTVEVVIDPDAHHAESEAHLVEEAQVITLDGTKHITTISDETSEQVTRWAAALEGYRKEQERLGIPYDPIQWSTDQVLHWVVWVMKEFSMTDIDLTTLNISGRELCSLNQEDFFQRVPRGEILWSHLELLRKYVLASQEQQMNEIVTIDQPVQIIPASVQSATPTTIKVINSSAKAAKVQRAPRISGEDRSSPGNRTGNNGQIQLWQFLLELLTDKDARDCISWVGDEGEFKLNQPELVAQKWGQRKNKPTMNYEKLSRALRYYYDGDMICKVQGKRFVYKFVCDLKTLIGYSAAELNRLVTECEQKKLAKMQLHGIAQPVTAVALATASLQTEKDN
To be noted: protein: recombinant; tags: N-terminal GST; dsDNA, one strand shown. A digest of the protocol: as §1

The next test has as its target T4, ERG (Homo sapiens, UniProt P11308 1-479).
T4 sequence: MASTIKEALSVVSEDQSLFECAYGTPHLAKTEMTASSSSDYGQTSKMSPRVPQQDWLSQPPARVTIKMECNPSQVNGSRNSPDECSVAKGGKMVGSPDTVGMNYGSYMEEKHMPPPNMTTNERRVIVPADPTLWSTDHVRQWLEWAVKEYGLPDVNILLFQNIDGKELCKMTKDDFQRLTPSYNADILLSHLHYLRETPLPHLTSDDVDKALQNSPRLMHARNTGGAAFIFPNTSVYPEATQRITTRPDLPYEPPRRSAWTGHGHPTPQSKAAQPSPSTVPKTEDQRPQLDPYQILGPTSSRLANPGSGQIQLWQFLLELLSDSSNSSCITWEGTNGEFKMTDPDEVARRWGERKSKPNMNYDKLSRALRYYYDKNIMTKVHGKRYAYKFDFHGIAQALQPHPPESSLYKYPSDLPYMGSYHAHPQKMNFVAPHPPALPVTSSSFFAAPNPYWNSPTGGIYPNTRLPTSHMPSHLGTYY
To be noted: protein: recombinant; tags: N-terminal GST; dsDNA, one strand shown. In short, it runs like this: as §1

For the next test, the target named is ELF1 (Homo sapiens, UniProt P32519 1-619). As to conditions: protein: recombinant; tags: N-terminal GST; dsDNA, one strand shown. In short, it runs like this: as §1
Another test addresses T5, EHF (Homo sapiens, UniProt Q9NZC4 1-300).
T5 sequence: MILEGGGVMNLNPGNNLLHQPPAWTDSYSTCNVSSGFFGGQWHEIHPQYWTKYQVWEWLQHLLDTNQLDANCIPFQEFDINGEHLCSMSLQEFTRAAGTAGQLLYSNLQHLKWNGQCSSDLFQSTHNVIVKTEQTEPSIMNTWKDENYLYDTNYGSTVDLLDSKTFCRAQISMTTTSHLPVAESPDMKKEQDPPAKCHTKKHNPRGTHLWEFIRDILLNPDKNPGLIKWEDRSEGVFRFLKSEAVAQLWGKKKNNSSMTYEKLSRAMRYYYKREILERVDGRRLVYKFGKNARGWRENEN
As to conditions: protein: recombinant; tags: N-terminal GST; dsDNA, one strand shown. In short, it runs like this:
as §1

Another test addresses SPI1 (Homo sapiens, UniProt P17947 1-270). To be noted: protein: recombinant; tags: N-terminal GST; dsDNA, one strand shown. In short, it runs like this:
as §1

Another test concerns the target SPIB (Homo sapiens, UniProt Q01892 1-262). To be noted: protein: recombinant; tags: N-terminal GST; dsDNA, one strand shown. In short, it runs like this:
as §1

In the next test the target is T6, ELK3 (Homo sapiens, UniProt P41970 1-407).
T6 sequence: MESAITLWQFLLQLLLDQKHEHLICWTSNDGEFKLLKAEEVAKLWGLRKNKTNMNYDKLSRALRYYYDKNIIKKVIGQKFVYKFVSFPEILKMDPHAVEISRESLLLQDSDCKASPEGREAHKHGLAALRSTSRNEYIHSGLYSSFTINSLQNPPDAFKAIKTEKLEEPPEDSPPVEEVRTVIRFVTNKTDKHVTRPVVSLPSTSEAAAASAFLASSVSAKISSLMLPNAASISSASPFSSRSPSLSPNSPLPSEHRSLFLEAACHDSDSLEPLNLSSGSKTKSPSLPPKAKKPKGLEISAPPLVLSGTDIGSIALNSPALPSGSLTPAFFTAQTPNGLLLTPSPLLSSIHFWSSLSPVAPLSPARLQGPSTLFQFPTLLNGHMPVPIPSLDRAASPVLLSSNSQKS
To be noted: protein: recombinant; tags: N-terminal GST; dsDNA, one strand shown. A digest of the protocol:
as §1

Another test addresses T7, FEV (Homo sapiens, UniProt Q99581 1-238).
T7 sequence: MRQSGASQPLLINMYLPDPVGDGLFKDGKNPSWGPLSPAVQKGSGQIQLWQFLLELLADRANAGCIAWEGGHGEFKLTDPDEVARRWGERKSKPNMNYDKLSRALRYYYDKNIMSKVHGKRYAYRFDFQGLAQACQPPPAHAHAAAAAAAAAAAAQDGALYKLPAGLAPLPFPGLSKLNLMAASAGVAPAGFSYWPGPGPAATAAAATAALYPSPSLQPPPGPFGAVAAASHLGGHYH
As to conditions: protein: recombinant; tags: N-terminal GST; dsDNA, one strand shown. In short, it runs like this:
as §1

In another test the target is ETV5 (Homo sapiens, UniProt P41161 1-510). To be noted: protein: recombinant; tags: N-terminal GST; dsDNA, one strand shown. A digest of the protocol: as §1
A further test has as its target HSF1 (Homo sapiens, UniProt Q00613 1-529). To be noted: protein: recombinant; tags: N-terminal GST; chain copies: 3; dsDNA, one strand shown. A digest of the protocol: as §1
Another test has as its target T8, SPIC (Homo sapiens, UniProt Q8N5J4 1-248).
T8 sequence: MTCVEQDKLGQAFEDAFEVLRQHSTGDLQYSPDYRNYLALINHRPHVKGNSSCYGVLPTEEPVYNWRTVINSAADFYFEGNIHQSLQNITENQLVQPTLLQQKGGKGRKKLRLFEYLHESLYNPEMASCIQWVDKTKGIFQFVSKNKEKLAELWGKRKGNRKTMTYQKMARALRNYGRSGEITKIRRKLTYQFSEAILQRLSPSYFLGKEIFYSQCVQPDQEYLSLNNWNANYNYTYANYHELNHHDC
As to conditions: protein: recombinant; tags: N-terminal GST; dsDNA, one strand shown. A digest of the protocol:
as §1

For a further test, the target named is ELF4 (Homo sapiens, UniProt Q99607 1-663). To be noted: protein: recombinant; tags: N-terminal GST; dsDNA, one strand shown. In short, it runs like this:
as §1

Another test has as its target T9, ELK4 (Homo sapiens, UniProt P28324-2 1-405).
T9 sequence: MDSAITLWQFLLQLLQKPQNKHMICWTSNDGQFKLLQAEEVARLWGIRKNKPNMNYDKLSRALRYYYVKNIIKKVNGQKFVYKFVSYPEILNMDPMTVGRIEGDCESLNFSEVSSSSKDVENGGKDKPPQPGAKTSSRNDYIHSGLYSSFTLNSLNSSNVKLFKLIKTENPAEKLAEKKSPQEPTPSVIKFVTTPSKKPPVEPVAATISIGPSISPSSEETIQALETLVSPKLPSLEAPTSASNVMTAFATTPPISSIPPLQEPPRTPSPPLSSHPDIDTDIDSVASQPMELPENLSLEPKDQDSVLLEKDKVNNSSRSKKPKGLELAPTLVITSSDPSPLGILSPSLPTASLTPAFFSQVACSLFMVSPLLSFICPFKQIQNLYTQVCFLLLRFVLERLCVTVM
To be noted: protein: recombinant; tags: N-terminal GST; dsDNA, one strand shown. A digest of the protocol: as §1

The next test deals with T10, ETV2 (Homo sapiens, UniProt O00321 1-342).
T10 sequence: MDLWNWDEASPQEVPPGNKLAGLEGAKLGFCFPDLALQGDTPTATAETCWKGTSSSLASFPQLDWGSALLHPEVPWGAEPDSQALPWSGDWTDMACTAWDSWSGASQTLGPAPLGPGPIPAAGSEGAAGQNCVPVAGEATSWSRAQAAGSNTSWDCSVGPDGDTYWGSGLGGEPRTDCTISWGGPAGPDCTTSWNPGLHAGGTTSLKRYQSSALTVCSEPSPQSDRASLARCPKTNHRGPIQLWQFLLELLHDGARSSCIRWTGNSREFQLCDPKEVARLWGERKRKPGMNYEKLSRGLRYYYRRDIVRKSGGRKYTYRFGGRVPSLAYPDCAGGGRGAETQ
As to conditions: protein: recombinant; tags: N-terminal GST; dsDNA, one strand shown. In short, it runs like this: as §1

For another test, the target named is T11, ELF3 (Homo sapiens, UniProt P78545 1-371).
T11 sequence: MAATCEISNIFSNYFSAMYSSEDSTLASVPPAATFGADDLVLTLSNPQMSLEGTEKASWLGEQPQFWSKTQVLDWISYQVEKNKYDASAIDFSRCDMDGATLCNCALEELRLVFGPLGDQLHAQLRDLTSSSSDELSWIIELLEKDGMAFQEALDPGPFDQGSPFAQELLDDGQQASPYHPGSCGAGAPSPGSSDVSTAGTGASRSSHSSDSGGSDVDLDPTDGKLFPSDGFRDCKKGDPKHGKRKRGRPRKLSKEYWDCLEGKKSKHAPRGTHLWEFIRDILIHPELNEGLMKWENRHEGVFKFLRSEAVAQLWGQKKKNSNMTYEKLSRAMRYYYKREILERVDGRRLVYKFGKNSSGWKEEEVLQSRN
To be noted: protein: recombinant; tags: N-terminal GST; dsDNA, one strand shown. A digest of the protocol:
as §1

A further test addresses CRX (Homo sapiens, UniProt O43186 1-299). To be noted: protein: recombinant; tags: N-terminal GST; dsDNA, one strand shown. In short, it runs like this:
as §1

For the next test, the target named is ETV1 (Homo sapiens, UniProt P50549 1-477). To be noted: protein: recombinant; tags: N-terminal GST; dsDNA, one strand shown. A digest of the protocol: as §1
Sequence of ETV1 (P50549 whole entry): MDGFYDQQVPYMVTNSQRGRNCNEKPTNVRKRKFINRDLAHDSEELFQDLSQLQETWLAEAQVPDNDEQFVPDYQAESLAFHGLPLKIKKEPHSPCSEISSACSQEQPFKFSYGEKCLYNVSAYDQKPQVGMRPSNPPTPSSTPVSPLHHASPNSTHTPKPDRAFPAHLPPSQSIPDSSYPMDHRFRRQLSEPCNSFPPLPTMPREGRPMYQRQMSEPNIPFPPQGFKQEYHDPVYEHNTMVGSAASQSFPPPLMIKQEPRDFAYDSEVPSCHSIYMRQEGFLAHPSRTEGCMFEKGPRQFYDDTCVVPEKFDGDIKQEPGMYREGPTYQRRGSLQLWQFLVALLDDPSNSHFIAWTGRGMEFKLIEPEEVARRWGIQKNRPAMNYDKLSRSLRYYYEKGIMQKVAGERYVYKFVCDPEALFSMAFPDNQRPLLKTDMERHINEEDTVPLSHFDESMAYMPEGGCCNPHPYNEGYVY

Sequence of CRX (O43186 whole entry): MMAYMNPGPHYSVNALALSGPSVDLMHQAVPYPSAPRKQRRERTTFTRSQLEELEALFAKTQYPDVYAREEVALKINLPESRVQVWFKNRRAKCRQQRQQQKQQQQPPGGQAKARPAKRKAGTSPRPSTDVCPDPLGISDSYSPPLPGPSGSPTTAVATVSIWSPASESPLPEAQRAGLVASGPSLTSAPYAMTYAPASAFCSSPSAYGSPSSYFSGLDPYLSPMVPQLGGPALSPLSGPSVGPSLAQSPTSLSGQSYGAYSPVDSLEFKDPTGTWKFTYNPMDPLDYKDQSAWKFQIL
Sequence of ELF4 (Q99607 whole entry): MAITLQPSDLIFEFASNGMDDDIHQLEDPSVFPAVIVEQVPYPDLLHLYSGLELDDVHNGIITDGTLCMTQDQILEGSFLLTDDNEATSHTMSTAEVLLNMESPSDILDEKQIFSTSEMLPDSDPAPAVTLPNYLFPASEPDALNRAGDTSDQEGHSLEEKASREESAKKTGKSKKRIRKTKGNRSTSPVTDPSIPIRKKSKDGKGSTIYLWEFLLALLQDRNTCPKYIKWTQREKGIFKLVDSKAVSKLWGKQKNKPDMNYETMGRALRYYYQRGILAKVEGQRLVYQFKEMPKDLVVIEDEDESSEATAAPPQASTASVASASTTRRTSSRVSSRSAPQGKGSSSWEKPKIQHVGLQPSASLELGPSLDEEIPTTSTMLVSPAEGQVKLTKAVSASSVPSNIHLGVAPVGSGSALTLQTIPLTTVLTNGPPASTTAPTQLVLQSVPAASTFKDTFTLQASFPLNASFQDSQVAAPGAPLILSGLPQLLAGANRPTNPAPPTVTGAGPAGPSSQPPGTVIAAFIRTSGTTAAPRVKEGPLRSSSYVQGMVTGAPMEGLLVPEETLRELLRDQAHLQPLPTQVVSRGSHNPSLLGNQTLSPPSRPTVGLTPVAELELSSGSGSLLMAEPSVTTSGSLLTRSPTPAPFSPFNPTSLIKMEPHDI
Sequence of ELF1 (P32519 whole entry): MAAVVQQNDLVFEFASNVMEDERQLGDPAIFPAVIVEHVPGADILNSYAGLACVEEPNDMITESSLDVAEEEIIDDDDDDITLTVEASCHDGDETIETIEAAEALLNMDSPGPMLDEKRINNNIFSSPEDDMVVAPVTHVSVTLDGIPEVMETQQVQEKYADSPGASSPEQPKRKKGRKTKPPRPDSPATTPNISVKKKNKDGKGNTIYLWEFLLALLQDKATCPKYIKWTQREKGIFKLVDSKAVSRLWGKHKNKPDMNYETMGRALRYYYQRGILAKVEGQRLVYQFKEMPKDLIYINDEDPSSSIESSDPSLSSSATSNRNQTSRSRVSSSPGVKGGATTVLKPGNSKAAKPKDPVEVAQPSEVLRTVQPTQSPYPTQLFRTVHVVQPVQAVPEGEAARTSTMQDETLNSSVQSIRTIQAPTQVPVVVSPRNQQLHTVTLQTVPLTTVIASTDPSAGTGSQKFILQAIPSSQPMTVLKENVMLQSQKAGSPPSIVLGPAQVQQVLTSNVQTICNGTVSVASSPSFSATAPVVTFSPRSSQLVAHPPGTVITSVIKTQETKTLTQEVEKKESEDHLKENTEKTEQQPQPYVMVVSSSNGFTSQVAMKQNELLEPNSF
Sequence of SPIB (Q01892 whole entry): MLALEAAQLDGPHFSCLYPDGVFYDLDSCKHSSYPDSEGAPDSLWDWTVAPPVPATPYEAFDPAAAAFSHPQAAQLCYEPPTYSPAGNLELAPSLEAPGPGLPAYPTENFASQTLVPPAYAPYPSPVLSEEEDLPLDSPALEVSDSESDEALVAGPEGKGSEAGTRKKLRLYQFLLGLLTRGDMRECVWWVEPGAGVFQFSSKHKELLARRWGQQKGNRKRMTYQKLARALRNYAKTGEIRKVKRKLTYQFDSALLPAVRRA
Sequence of HSF1 (Q00613 whole entry): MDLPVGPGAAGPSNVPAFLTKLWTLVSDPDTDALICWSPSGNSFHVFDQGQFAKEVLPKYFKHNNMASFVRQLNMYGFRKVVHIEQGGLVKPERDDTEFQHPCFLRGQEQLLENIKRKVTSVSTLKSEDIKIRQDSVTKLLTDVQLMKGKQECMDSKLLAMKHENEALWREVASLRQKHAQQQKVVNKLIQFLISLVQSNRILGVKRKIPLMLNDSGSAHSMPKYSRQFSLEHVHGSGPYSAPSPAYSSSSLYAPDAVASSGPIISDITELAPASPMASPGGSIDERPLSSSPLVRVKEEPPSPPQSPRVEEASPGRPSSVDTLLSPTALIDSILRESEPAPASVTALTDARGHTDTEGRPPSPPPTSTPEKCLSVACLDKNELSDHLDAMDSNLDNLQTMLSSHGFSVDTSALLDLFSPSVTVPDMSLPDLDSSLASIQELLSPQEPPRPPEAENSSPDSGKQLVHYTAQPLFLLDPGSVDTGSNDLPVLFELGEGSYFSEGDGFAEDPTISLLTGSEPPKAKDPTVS
Sequence of ETV5 (P41161 whole entry): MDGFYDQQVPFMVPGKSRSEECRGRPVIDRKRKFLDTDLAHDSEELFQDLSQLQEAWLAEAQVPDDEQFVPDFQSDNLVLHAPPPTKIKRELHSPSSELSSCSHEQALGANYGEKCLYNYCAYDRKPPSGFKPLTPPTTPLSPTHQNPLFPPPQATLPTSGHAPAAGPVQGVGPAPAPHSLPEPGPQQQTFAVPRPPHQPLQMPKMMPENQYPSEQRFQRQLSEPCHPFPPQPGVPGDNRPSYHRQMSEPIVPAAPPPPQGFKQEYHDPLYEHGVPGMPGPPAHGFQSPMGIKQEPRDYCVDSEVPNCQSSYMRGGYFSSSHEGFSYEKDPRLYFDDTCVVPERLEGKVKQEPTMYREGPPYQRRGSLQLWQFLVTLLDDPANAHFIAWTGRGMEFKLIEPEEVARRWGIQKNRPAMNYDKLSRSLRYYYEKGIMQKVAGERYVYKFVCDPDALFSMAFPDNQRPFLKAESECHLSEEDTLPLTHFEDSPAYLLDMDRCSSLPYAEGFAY

Take GGCCTA: the binding signal was 1.15 fold enrichment (6-mer frequency, TF over GST control) with FLI1; 1.22 fold enrichment (6-mer frequency, TF over GST control) with ELK1; 1.31 fold enrichment (6-mer frequency, TF over GST control) with GABPA; 1.37 fold enrichment (6-mer frequency, TF over GST control) with ERG; 1.3 fold enrichment (6-mer frequency, TF over GST control) with ELF1; 1.23 fold enrichment (6-mer frequency, TF over GST control) in the test with EHF. Moreover, the binding signal in the test with SPI1 was 1.03 fold enrichment (6-mer frequency, TF over GST control); in the test with SPIB it was 1.04 fold enrichment (6-mer frequency, TF over GST control); in the test with ELK3, 1.1 fold enrichment (6-mer frequency, TF over GST control); with FEV, 1.19 fold enrichment (6-mer frequency, TF over GST control); with ETV5, 1.22 fold enrichment (6-mer frequency, TF over GST control); with HSF1 it was 1.33 fold enrichment (6-mer frequency, TF over GST control). Moreover, the binding signal is 1.1 fold enrichment (6-mer frequency, TF over GST control) with SPIC; 1.25 fold enrichment (6-mer frequency, TF over GST control) with ELF4; 1.25 fold enrichment (6-mer frequency, TF over GST control) in the test with ELK4; 1.14 fold enrichment (6-mer frequency, TF over GST control) with ETV2; 1.22 fold enrichment (6-mer frequency, TF over GST control) in the test with ELF3; 1.39 fold enrichment (6-mer frequency, TF over GST control) with CRX. In addition, in the test with ETV1, the binding signal was 1.2 fold enrichment (6-mer frequency, TF over GST control).
